# Results published in PMC9838217, “Structure of SALL4 zinc finger domain reveals link between AT-rich DNA binding and Okihiro syndrome”.
# Residue numbers refer to the chain shown, from its start.
# Molecular target: T1, SALL4 ZFC4 R900W (HT-SELEX) (Mus musculus, UniProt Q8BX22 870-940, R900W)
# T1 sequence: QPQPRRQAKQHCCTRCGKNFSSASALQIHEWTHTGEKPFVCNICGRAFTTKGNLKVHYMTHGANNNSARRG
# Assay: HT-SELEX; high values mean tight binding
# Details: protein: recombinant; vector His6-GST; dsDNA, one strand shown
# Procedure, shortened: (§1)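 A 100 µl reaction of 10 mM Tris–HCl pH 7.5, 50 mM NaCl, poly(dI-dC) and DTT held purified recombinant mouse SALL4 zinc finger cluster 4 (residues 870–940, 1 µg) and library DNA (1.5 µg first cycle, 200 ng later) for 10 min at room temperature. Complexes captured on Ni2+ beads were washed, PCR-amplified and reselected for up to 6 cycles, in triplicate, then MiSeq-sequenced and scanned for 6-mers. Binding signal is the read fraction of each canonical k-mer expressed as fold change over the initial random library.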
row,Sequence,binding signal [fold-change vs cycle 0]
1,AGAAAG,1.52 ± 0.0945
2,CCATGC,0.399 ± 0.0174
3,TACCTA,1.48 ± 0.0891
4,ACACAA,1.2 ± 0.0676
5,ACGTAA,1.3 ± 0.0477
6,CTCTGA,0.948 ± 0.0551
7,ACATAC,1.4 ± 0.0493
8,AGCTTC,0.839 ± 0.0164
9,GAGTGA,1.02 ± 0.0645
10,CTAAGC,0.793 ± 0.0207
11,CTGAGA,0.922 ± 0.033
12,CTTGCC,0.384 ± 0.0251
13,CTACCC,0.523 ± 0.00774
14,AGCATC,0.804 ± 0.0378
15,ATTCCA,1.44 ± 0.0779
16,AGGACT,0.994 ± 0.0593
17,AACATG,1.38 ± 0.0255
18,AGATAG,1.5 ± 0.0704
19,CGTCAA,0.667 ± 0.0148
20,GTTCCA,0.862 ± 0.0102

# Molecular target: T2, SALL4 ZFC4 G921D (HT-SELEX) (Mus musculus, UniProt Q8BX22 870-940, G921D)
# T2 sequence: T1 sequence with W31R, G52D
# Assay: HT-SELEX; high values mean tight binding
# Details: protein: recombinant; vector His6-GST; dsDNA, one strand shown
# Procedure, shortened: as §1
row,Sequence,binding signal [fold-change vs cycle 0]
1,AAGACC,0.911 ± 0.0351
2,ACGGGA,0.583 ± 0.0299
3,CGGAAG,0.707 ± 0.0759
4,AGTTCA,1.44 ± 0.0878
5,CATGCA,0.805 ± 0.0272
6,AGGCAT,0.816 ± 0.0443
7,GCGAAA,0.534 ± 0.0715
8,CTGTAA,1.33 ± 0.121
9,GCAATA,1.11 ± 0.028
10,AGTAAA,1.78 ± 0.193
11,AAACAA,1.66 ± 0.151
12,CCGTAG,0.516 ± 0.0548
13,AGAATG,1.35 ± 0.0697
14,GAATAA,1.82 ± 0.178
15,CCCAAA,0.729 ± 0.0699
16,AAGTCT,1.38 ± 0.0691
17,TGCCAA,0.652 ± 0.0602
18,CATGGG,0.645 ± 0.0616
19,AGGAGA,1.06 ± 0.044
20,CAGTTA,1.36 ± 0.0634

row,Sequence,binding signal [fold-change vs cycle 0]
1,AGAAAG,1.36 ± 0.112
2,CCATGC,0.514 ± 0.0663
3,TACCTA,1.42 ± 0.0965
4,ACACAA,1.19 ± 0.0605
5,ACGTAA,1.21 ± 0.0842
6,CTCTGA,0.993 ± 0.0433
7,ACATAC,1.33 ± 0.0922
8,AGCTTC,0.895 ± 0.0229
9,GAGTGA,1.05 ± 0.0602
10,CTAAGC,0.857 ± 0.014
11,CTGAGA,0.951 ± 0.0498
12,CTTGCC,0.501 ± 0.0709
13,CTACCC,0.607 ± 0.0541
14,AGCATC,0.887 ± 0.0448
15,ATTCCA,1.38 ± 0.106
16,AGGACT,1.02 ± 0.0375
17,AACATG,1.32 ± 0.0877
18,AGATAG,1.43 ± 0.117
19,CGTCAA,0.765 ± 0.0373
20,GTTCCA,0.915 ± 0.0401
